High-throughput results as filed in PubChem.
In the library only some 3% were active in any assay of this set; here they are far more common.
14-3-3 Bad inh: inhibitors of 14-3-3 zeta/Bad binding, primary screen, biochemical, TR-FRET, bovine 14-3-3 zeta. TR-FRET 14-3-3zeta/Dy647-pBad peptide displacement, 1 h. 220,000 tested, 0.71% active. 14-3-3 protein zeta/delta (Bos taurus), P63103. AID 781, 2007. inhibition, % at 21.7 µM;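 active = inhibition above about 70%, limit read from the data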;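 also: 0% = full 14-3-3 plus peptide FRET controls and 100% = background without 14-3-3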
Mcl1 Bid PPI: Mcl-1/Bid binding inhibitors, primary screen, biochemical, TR-FRET, 1536-well | TR-FRET Mcl-1/Bid-Dy647 peptide binding | inhibition, % at 21.7 µM | 220,000 tested, 0.97% active | AID 1021, 2008;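 active = compounds that cut the binding signal by more than half at the single screening dose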;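 also: His-tagged Mcl-1 with europium anti-His antibody binding Bid BH3 peptide; 0% = Mcl-1 plus peptide wells and 100% = peptide-only wells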
Target sequence (Q07820 whole entry, looked up): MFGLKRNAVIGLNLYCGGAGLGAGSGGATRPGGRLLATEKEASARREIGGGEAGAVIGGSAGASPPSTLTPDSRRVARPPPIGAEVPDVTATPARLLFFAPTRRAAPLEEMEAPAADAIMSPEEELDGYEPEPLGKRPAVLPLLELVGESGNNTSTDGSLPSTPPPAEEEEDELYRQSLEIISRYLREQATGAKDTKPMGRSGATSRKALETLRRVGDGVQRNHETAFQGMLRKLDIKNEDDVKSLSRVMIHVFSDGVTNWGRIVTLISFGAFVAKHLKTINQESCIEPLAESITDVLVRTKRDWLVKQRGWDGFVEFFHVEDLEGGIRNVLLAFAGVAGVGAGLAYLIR
Mcl-1 Bim block: inhibitors of Bim peptide binding to Mcl-1, primary screen, biochemical, bead-based flow cytometry, multiplex | AID 1009, 2008 | inhibition, % at 10 µM | Induced myeloid leukemia cell differentiation protein Mcl-1 (Homo sapiens), Q07820 | Bim peptide-Mcl-1 binding | 190,000 tested, 0.1% active; in the data active = inhibition above about 40%;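 also: 0% = no compound tracer wells and 100% = peptide blocker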
Arbovirus anti: antivirals against arbovirus infection, primary screen, cell-based, full library, 10K replicate subset. inhibition, % at 10 µM. AID 1251, 2008. arbovirus infection cell-based antiviral screen. 200,000 tested, 0.37% active; in the data active = inhibition above about 30%
Mcl1 Noxa PPI: Mcl-1/Noxa binding inhibitors, primary screen, biochemical, TR-FRET, 1536-well | TR-FRET Mcl-1/Noxa peptide binding, 2 h | 220,000 tested, 1.5% active | inhibition, % at 21.7 µM;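 active = compounds that cut the protein-peptide binding signal by more than 50% relative to plate controls in a single-dose test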;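 also: His-tagged Mcl-1 with rhodamine Noxa BH3 peptide and terbium anti-His antibody; 0% = Mcl-1 plus Noxa peptide wells and 100% = peptide-only wells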
The depositor's hits bear a star; nt = not tested or not shown; [ ] = another dose, or the depositor's remark.

SMILES | 14-3-3 Bad inh | Mcl1 Bid PPI | Mcl-1 Bim block | Arbovirus anti | Mcl1 Noxa PPI
CCOc1ccc(NC(=S)NN(C)C(=S)Nc2ccc(OCC)cc2)cc1 | 0.9 | -76.3 | -3.0 | -8.3 | 12.9
CCOc1cccc(/C(O)=C2/C(=O)C(=O)N(Cc3ccco3)C2c2ccncc2)c1 (centres undefined) | 74.5* | -80.3 | 0.0 | 2.7 | 11.1
Oc1ccc(/C=N/Nc2ccnc3cc(Cl)ccc23)cc1O | 44.7 | -44.5 | nt | nt | 95.5*
Cc1cc(C)c(C)c(OCCCCn2cnc3ccccc3c2=O)c1 | -6.3 | -0.6 | 0.0 | -11.3 | nt
O=c1c2ccccc2sn1-c1ccc(S(=O)(=O)N2CCCC2)cc1 | -14.1 | -32.1 | -5.0 | 0.9 | 38.2
CN1C(=O)/C(=C/c2cn(CC(=O)NCc3ccco3)c3ccccc23)NC1=S | 4.5 | -22.2 | 8.0 | 5.7 | 72.7*
COC(=O)c1ccccc1NC(=O)COC(=O)/C=C/c1ccco1 | 6.5 | 94.6* | -2.0 | 14.4 | 8.7
Cc1ccc(S(=O)(=O)N2CCN(S(=O)(=O)N3CCCCCC3)CC2)cc1 | -8.6 | -14.6 | -5.0 | -4.8 | 12.1
CC(C)CN(CC(C)C)c1ccc(/C=N/n2cnnc2)cc1[N+](=O)[O-] | -0.5 | -6.0 | 1.0 | -20.5 | 8.5
CN1CCN(c2ccc(S(=O)(=O)N3CCCCC3)cc2NC(=O)c2ccc(C#N)cc2)CC1 | 5.3 | -39.1 | -31.0 | 7.8 | 9.1
CC(C(=O)Nc1ccccc1-c1ccccc1)N1CCN(S(=O)(=O)c2ccccc2)CC1 (centres undefined) | 0.4 | 6.3 | 0.0 | 60.9* | 2.0
N#CCCN(Cc1cccnc1)C(=S)Nc1ccc(OC(F)F)cc1 | -2.6 | -37.0 | -2.0 | 30.9* | -14.2
CC(C)c1ccc(S(=O)(=O)N2CCN(C(C)C(=O)Nc3ccccc3-c3ccccc3)CC2)cc1 (centres undefined) | -11.3 | 1.0 | -1.0 | 20.8 | -12.2
COc1cccc(-c2nc(SCC(=O)Nc3nc(-c4ccccc4)c(C)s3)[nH]c(=O)c2C#N)c1 | -2.6 | 17.0 | 0.0 | 57.6* | 29.4
O=C(Nc1nc2ccccc2s1)c1cc2c(s1)-c1ccccc1OC2 | 27.0 | 57.4* | 0.0 | 8.9 | 13.8
Cc1cccc(N2CCN(C(=O)Cn3sc4nc(C)cc(C)c4c3=O)CC2C)c1 (centres undefined) | -6.9 | -51.8 | -4.0 | -39.3 | 58.7*
COc1cc(C2Nc3cccc4cccc(c34)N2)ccc1OC(C)=O | -5.5 | -0.9 | 12.0 | -1.4 | 69.3*
N#Cc1ccsc1NC(=O)CSc1ncnc2ccccc12 | 1.4 | -7.8 | -1.0 | -3.8 | 68.2*
O=C(O)c1ccc(OCC(F)(F)F)nc1 | -1.4 | -8.9 | nt | nt | -9.5
COc1cc(/C=N/Nc2ccc(C(F)(F)F)cn2)cc(OC)c1O | -6.5 | -19.0 | 0.0 | -15.8 | 56.8*
COc1ccc(CCn2c(=S)[nH]c3cc(C(=O)NCc4ccco4)ccc3c2=O)cc1OC | 76.7* | 52.3* | -3.0 | -2.8 | 7.8
O=C(N/N=C/c1cccnc1)c1cccc(S(=O)(=O)N2CCCC2)c1 | -5.1 | -32.2 | 55.0* | 7.2 | 1.0
COc1ccc2cc(C(=O)NCc3ccco3)c(=Nc3ccc(C(=O)O)cc3)oc2c1 | 12.4 | -17.9 | 0.0 | -2.2 | 1.2
O=C(c1ccco1)[C@@H]1[C@@H]2C(=O)N(c3ccc(F)cc3)C(=O)[C@@H]2[C@H]2C=Cc3ccccc3N21 | 88.8*[fluorescence artefact?] | 24.2 | 5.0 | -0.2 | 73.0*
COC(=O)C(CC(=O)O)NCc1ccco1 (centres undefined) | 3.2 | -7.6 | nt | nt | -6.6
SMILES | 14-3-3 Bad inh | Mcl1 Bid PPI | Mcl-1 Bim block | Arbovirus anti | Mcl1 Noxa PPI
Cc1ccc(-n2[nH]c(C)c(/C=N/NC(=O)c3ccc([N+](=O)[O-])cc3)c2=O)c(C)c1 | -17.3 | -58.9 | -1.0 | -30.4 | -39.5
CSc1nc2c(c(=O)[nH]1)CCCC2 | 7.1 | -8.8 | -1.0 | -2.2 | -19.4
CN(C)S(=O)(=O)c1cccc(C(=O)OCC(=O)c2ccc3c(c2)NC(=O)CO3)c1 | 4.6 | -12.4 | 89.0* | -7.0 | 7.2
O=C(COc1ccc(Cl)cc1Cl)NCC(=O)N/N=C/c1c[nH]c2ccccc12 | 15.0 | 20.5 | -5.0 | -2.8 | 58.5*
O=C(CSC1=NCCN1)C1COc2ccccc2O1 (centres undefined) | -6.1 | -50.4 | 3.0 | 4.3 | 7.3
O=C(O)c1ccccc1-c1ccccc1C(=O)NNc1ccc([N+](=O)[O-])cc1 | 3.4 | -28.6 | nt | nt | 11.9
CC(C)C1CC(CCNCc2ccc(N(C)C)cc2)(c2ccccc2)CCO1 (centres undefined) | -2.0 | -30.8 | -7.0 | 14.1 | 14.2
CC1=NNC(=O)/C1=C\c1cn(-c2ccccc2)nc1-c1cccs1 | 9.8 | 33.9 | -10.0 | -32.3 | 14.0
